# Reference: PubChem BioAssay (Tox21)
# Inconclusive results are not listed. A call without a number means that no potency is given here. Values without a mark were called inactive. Activity calls are given as the source filed them. Unless noted, calls follow the shape of the full dose curve.
# Target: D(2) dopamine receptor (Homo sapiens) (UniProt P14416)
# Assay: Dopamine D2 receptor (DRD2) small molecule agonists, cell-based qHTS assay (AID 1963594); also: nearly all actives have a fitted effect of over 35% in size
# Conditions: HEK293-DRD2 cAMP HTRF, agonist mode, 30 min; series mostly up to 92.4 µM
# Method in brief: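 HEK293 cells stably expressing DRD2 were cultured 24 h at 37 C, then given Ro20-1724 (0.1 mM final) and compounds for 10 min at room temperature. NKH477 (200nM) was then added for 30 min. cAMP was read by HTRF.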
# D(2) dopamine receptor (Homo sapiens), sequence (P14416 whole entry, looked up): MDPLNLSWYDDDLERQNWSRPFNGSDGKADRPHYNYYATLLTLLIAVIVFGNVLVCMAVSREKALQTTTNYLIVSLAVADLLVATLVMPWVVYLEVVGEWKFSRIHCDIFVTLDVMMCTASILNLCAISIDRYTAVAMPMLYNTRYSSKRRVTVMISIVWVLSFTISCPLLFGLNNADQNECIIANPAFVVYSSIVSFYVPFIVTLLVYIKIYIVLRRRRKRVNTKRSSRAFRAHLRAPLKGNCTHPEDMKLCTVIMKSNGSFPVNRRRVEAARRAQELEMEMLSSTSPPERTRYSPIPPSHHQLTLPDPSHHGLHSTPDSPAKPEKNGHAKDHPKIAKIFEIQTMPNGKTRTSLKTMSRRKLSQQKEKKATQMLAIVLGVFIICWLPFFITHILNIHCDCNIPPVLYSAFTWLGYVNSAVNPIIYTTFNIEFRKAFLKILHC
SMILES,Potency,activation
CC(C)n1nc(-c2cc3cc(O)ccc3[nH]2)c2c(N)ncnc21,inactive,–
CCOC(=O)COc1ccc2c(C)c(CCN(CC)CC)c(=O)oc2c1Cl,inactive,–
Cc1cccc(C)c1NC(=O)CN1CCN(CCCC(c2ccc(F)cc2)c2ccc(F)cc2)CC1,inactive,–
O=C(Nc1cccc([N+](=O)[O-])c1)c1cc2ccccc2cc1O,inactive,–
CC(CN)CC(C)(C)CCN (centres undefined),inactive,–
OCCCS,inactive,–
Cc1cc(=O)oc2cc(N(C)C)ccc12,inactive,–
CCCCCOc1ccccc1/C(=C\SC)n1ccnc1,inactive,–
CC[C@H]1CC[C@H](NCc2cc3c(cc2OC)[C@H]2C[C@H]2C(=O)N3C)[C@H](c2ccccc2)N1,inactive,–
C=CC(=O)OCC1CC2CC1C1CCC(COC(=O)C=C)C21 (centres undefined),inactive,–
COC(=O)c1nc(Cl)c(Cl)nc1N,inactive,–
c1cc(OCC2CO2)cc(OCC2CO2)c1 (centres undefined),inactive,–
C=CC(=O)OCCCCCCOC(=O)C=C,inactive,–
CCCCNCCCC,inactive,–
O=C(c1ccc(F)cc1)C1CCN(CCn2c(=S)[nH]c3ccccc3c2=O)CC1,inactive,–
Clc1ccc(Cn2c(CN3CCCC3)nc3ccccc32)cc1,inactive,–
CCC(C)(C)c1ccc(CC(C)CN2C[C@@H](C)O[C@@H](C)C2)cc1 (some centres undefined),inactive,–
CCCCCCCCCCCCCCCCCCCl,–,0.784% [at 8.39 µM]
c1cc(CN2CCCCC2)cc(OCCCNc2nc3ccccc3s2)c1,inactive,–
COC(=O)C1=C(C)NC(C)=C(C(=O)O[C@@H]2CCCN(Cc3ccccc3)C2)[C@@H]1c1cccc([N+](=O)[O-])c1,inactive,–
O=[N+]([O-])c1ccc(O/N=C/c2cc(Br)c(O)c(Br)c2)c([N+](=O)[O-])c1,inactive,–
CCCCCCC(C)OC(=O)COc1nc(F)c(Cl)c(N)c1Cl (centres undefined),inactive,–
CC(O)C#CC(C)O (centres undefined),inactive,–
COC(=O)C1=C(C)NC(COC(N)=O)=C(C(=O)OC(C)C)C1c1cccc(Cl)c1Cl (centres undefined),inactive,–
c1ccc(Cc2ccccc2)cc1,inactive,–
O=C(Nc1ccc(Cl)cc1)Nc1ccc(Cl)c(C(F)(F)F)c1,inactive,–
Oc1c(I)cc(Cl)c2cccnc12,inactive,–
CCOc1ccc(N=Nc2ccc(/C=C/c3ccc(N=Nc4ccc(OCC)cc4)cc3S(=O)(=O)O)c(S(=O)(=O)O)c2)cc1,inactive,–
CN(C)CCCN1c2ccccc2Sc2ccc(C(F)(F)F)cc21,inactive,–
CCCCCC[C@@H](O)C/C=C\CCCCCCCC(=O)O,inactive,–

# Target: D(2) dopamine receptor (Homo sapiens) (UniProt P14416)
# Assay: Dopamine D2 receptor (DRD2) small molecule antagonists, cell-based qHTS assay (AID 1963595; active = well fitted inhibition curve with a large enough effect in the signal ratio in the repeat runs, with a control signal flat; the % refers to the signal ratio; also: potency is read from the fitted curve at half-maximal effect)
# Conditions: HEK293-DRD2 cAMP HTRF antagonist mode; series mostly up to 92.4 µM
# Method in brief: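 HTRF cAMP read-out at 665 and 620 nm emission (340 nm excitation). Antagonist mode: compounds were tested against 12 nM quinpirole in DRD2-HEK293 cells, with 200 nM NKH477 raising cAMP and 0.1 mM Ro20-1724 blocking its breakdown.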
SMILES,Potency,"activity change, negative = inhibition"
COC(=O)CC(C)CCC=C(C)C (centres undefined),inactive,–
CC(C)n1nc(-c2cc3cc(O)ccc3[nH]2)c2c(N)ncnc21,inactive,–
CNCc1ccc(NC(=O)c2c[nH]c3c2C(=O)CCC3)cc1,inactive,–
CCOC(=O)COc1ccc2c(C)c(CCN(CC)CC)c(=O)oc2c1Cl,inactive,–
O=C(Nc1cccc([N+](=O)[O-])c1)c1cc2ccccc2cc1O,inactive,–
COc1ccccc1N1CCN(CC(O)COc2cccc3ccccc23)CC1 (centres undefined),33.5 µM (active),–
CC(CN)CC(C)(C)CCN (centres undefined),inactive,–
Cc1cc(NC(=O)C(=O)O)cc(C)c1Oc1ccc(O)c2c1CCC2,inactive,–
Cc1cc(=O)oc2cc(N(C)C)ccc12,inactive,–
CCCCCOc1ccccc1/C(=C\SC)n1ccnc1,inactive,–
C=CC(=O)OCC1CC2CC1C1CCC(COC(=O)C=C)C21 (centres undefined),inactive,–
CCc1c(C(=O)NN2CCCCC2)nn(-c2ccc(Cl)cc2Cl)c1-c1ccc(Br)cc1,inactive,–
COC(=O)c1nc(Cl)c(Cl)nc1N,inactive,–
c1cc(OCC2CO2)cc(OCC2CO2)c1 (centres undefined),inactive,–
C=CC(=O)OCCCCCCOC(=O)C=C,inactive,–
CCCCNCCCC,inactive,–
Clc1ccc(Cn2c(CN3CCCC3)nc3ccccc32)cc1,inactive,–
CCC(C)(C)c1ccc(CC(C)CN2C[C@@H](C)O[C@@H](C)C2)cc1 (some centres undefined),inactive,–
CCCCCCCCCCCCCCCCCCCl,–,3.22% [at 8.38 µM]
COC(=O)C1=C(C)NC(C)=C(C(=O)O[C@@H]2CCCN(Cc3ccccc3)C2)[C@@H]1c1cccc([N+](=O)[O-])c1,inactive,–
CCCCCCC(C)OC(=O)COc1nc(F)c(Cl)c(N)c1Cl (centres undefined),inactive,–
CC(O)C#CC(C)O (centres undefined),inactive,–
COC(=O)C1=C(C)NC(COC(N)=O)=C(C(=O)OC(C)C)C1c1cccc(Cl)c1Cl (centres undefined),inactive,–
c1ccc(Cc2ccccc2)cc1,inactive,–
O=C(Nc1ccc(Cl)cc1)Nc1ccc(Cl)c(C(F)(F)F)c1,inactive,–
Oc1c(I)cc(Cl)c2cccnc12,inactive,–
CCN(CC)CCNc1ccc(CO)c2sc3ccccc3c(=O)c12,inactive,–
CCOc1ccc(N=Nc2ccc(/C=C/c3ccc(N=Nc4ccc(OCC)cc4)cc3S(=O)(=O)O)c(S(=O)(=O)O)c2)cc1,inactive,–
CN(C)CCCN1c2ccccc2Sc2ccc(C(F)(F)F)cc21,0.0596 µM (active),–
